Source: PubChem BioAssay (ICCB-Longwood Screening Facility, Harvard Medical School)
Mtb MbtI inh: MbtI salicylate synthase inhibition. P9WFX0. purified MbtI enzyme, fluorescence intensity read-out. inhibition, % (test concentration not listed). 100,000 tested, 0.89% active; in the data active = inhibition mostly above about 56%, no sharp cut-off; inactive = mostly below about 77%
Mtb MenB inh: Mtb MenB enzyme inhibition; MenB enzyme assay, absorbance read-out; inhibition, % (test concentration not listed); 100,000 tested, 0.43% active; in the data active = inhibition above about 21%, passing the limit was not always enough
PV pol inh: poliovirus RNA polymerase inhibition. P03300. poliovirus polymerase elongation, fluorescence polarization; stronger effect = lower value. % elongation, % (compound at 16.7 µg/mL). 150,000 tested, 0.66% active. AID 588519; in the data active = % elongation below about 90%
Target sequence (P03300 1749-2209 limits assumed): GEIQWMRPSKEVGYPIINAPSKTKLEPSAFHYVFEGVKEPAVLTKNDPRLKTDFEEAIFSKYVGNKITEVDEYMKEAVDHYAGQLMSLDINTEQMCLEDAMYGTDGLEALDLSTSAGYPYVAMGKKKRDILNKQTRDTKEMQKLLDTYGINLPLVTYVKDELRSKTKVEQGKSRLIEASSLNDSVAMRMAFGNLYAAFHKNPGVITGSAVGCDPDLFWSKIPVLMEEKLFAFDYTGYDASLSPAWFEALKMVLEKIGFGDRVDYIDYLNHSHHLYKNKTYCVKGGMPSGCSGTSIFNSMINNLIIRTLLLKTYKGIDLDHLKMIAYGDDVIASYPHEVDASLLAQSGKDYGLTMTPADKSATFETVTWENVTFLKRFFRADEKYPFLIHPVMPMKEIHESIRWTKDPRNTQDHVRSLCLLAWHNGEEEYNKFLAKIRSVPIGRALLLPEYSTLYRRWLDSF
* = called active by the depositor; i = inactive; . = no result given; ! = not active in a repeat. Most compounds without a hit are left out; they make up all but 1.4% or so of the library.

SMILES	Mtb MbtI inh	Mtb MenB inh	PV pol inh
N[C@@H]1C[C@H]1c1ccccc1	6	36*	99
O=C1N/C(=N\Nc2ccccc2)S/C1=C\c1ccccc1	80*	-36	108
COP1(=S)/C(=C2/N(C)c3ccccc3C2(C)C)C=NN1C (configuration not stated)	100*	-82	70*
CCOC(=O)/C(C#N)=C\C1=C(N2CCCC2)CC(C)(C)OC1	62*	i	101
COc1ccc(CCNC(=O)c2ccc3c(c2)N(Cc2ccccc2F)C(=O)c2ccccc2S3(=O)=O)cc1OC	.	.	110
N=C1N(c2ccc(Cl)c(Cl)c2)C(=O)NC12CCCC2	-8	-7	108
N#Cc1c(-c2ccc3c(c2)OCO3)cc(-c2ccc(F)cc2)nc1N	75	-12	101
CC(C)Cc1cc(C(=O)O)nc(=O)[nH]1	8	38*	99
CCC1CCCCN1c1cc(C)nc2cc(-c3cc(OC)cc(OC)c3)nn12 (configuration not stated)	192	-43	103
Cc1nc2ccc(C(=O)N3CCN(Cc4ccccc4)CC3)cc2[nH]1	7	-38	104
NNC(=O)c1c(O)c2c([nH]c1=O)CCCC2	-1	-13	103
Cc1ccc(-n2nc(C)c3c(C(=O)Nc4cccnc4)cc(C)nc32)cc1	-20	-18	102
COC(=O)C(C)N(C#N)c1nc(C)cc(C)n1 (configuration not stated)	-6	.	.
N#Cc1c(Cl)nc(N2CCOCC2)c(Cl)c1Cl	-9	-20	104
Cn1cccc1/C=C/C(=O)OCC(=O)c1ccc(Cl)s1	14	-9	106
N#CSCC(=O)N1c2ccccc2CCc2ccccc21	21	33*	100
O=C(c1ccc2c(c1)N(Cc1ccccc1)C(=O)c1ccccc1S2=O)N1CCOCC1 (configuration not stated)	0	-3	100
COCCn1c(O)c(/C=N/Nc2nnc(C)c(=O)[nH]2)c(=O)[nH]c1=S	12	-72	117
Cc1ccc(/C(N)=N\O)n1C	.	52*	102
CCc1ccc(S(=O)(=O)c2nnn3c2nc(NCc2cccc(OC)c2)c2cc(Cl)ccc23)cc1	.	.	89*
FC(F)(F)c1cccc(NC(=S)N2CCCC2)c1	-9	2	102
O=C1COc2ccc(C(=O)CSC(=S)N3CCCC3)cc2N1	89	-49	81*
O=C(Nc1ccc(S(=O)(=O)Nc2ccccn2)cc1)c1ccc(F)cc1	-22	-33	102
Oc1ccc(-c2ccccc2)cc1	-8	.	.
CCN(CC)c1cc(-c2cccs2)nc(SCC(=O)c2cccs2)c1C#N	.	-5	77*
SMILES	Mtb MbtI inh	Mtb MenB inh	PV pol inh
CSc1ccccc1NC(=O)CN1CCc2ccccc21	4	-9	88*
O=C(/C=C/c1ccco1)NCc1ccccc1	11	3	100
COc1ccc(N2CC(NC(=O)/C=C\c3ccc4c(c3)OCO4)CC2=O)cc1OC (configuration not stated)	.	.	105
Cc1ccc2occ(CC(=O)N(Cc3ccc(C(C)C)cc3)C3CCS(=O)(=O)C3)c2c1 (configuration not stated)	.	.	118
O=C(Cn1ncc2c3ccccc3n(Cc3cccc(Cl)c3)c2c1=O)N1CCCC1	9	-6	112
C/C(=N\NC(=S)Nc1ccccc1C)c1ccc(O)cc1	93	-59	75*
Cc1oc2c(C)c3oc(=O)c4c(c3cc2c1-c1ccccc1)CCCC4	-8	-19	103
Cc1cccc(NC(=O)c2oc3ccccc3c2NC(=O)Cc2coc3c(C)c(C)ccc23)c1	.	.	119
CCCN1CC=C2C(C#N)=C(N)C(C#N)(C#N)C(C(C)C)C2C1 (configuration not stated)	89	-195	58
Clc1ccc(-c2nc3ccccc3o2)c(Cl)c1	-5	3	102
CCCCn1c(SCC(=O)OCC)nc2c(sc(=S)n2CCc2ccccc2)c1=O	-40	-9	105
Cc1ccc(NC(=O)CN(C)Cn2nc(-c3ccco3)oc2=S)cc1	16	-14	96
CCOC(=O)c1sc(SCC(=O)c2ccc(Cl)cc2Cl)nc1C	0	1	86*
O=C(Nc1csnc1-c1c(Cl)cccc1Cl)NN1CCCCC1	-6	-8	108
Cc1cc(N)cc(C(=O)O)c1O	10	37*	99
O=C(CN1C(=O)c2ccccc2C1=O)Oc1ccc(F)cc1	-4	6	99
COC(=O)c1c(NC(=O)COc2ccc(C(C)C)cc2)sc2c1CCCC2	.	.	104
CC1CCN(CCCNC(=O)c2cn(C)c3ccc(S(=O)(=O)N(C)C4CCCCC4)cc3c2=O)CC1	.	.	108
Cc1ccc2occ(CC(=O)N(Cc3ccccc3Cl)C3CCS(=O)(=O)C3)c2c1 (configuration not stated)	.	.	-14*
Cc1ccc(Cl)cc1NC(=O)c1oc2ccc(S(=O)(=O)N(C)C3CCCCC3)cc2c1C	.	.	111
Cn1c(=O)c2c(ncn2CC(=O)NCc2ccco2)n(C)c1=O	-1	9	101
Clc1cc2c(c(CSc3nnc(-c4ccco4)n3-c3ccccc3)c1)OCOC2	16	-12	103
O=C1CNC(=S)N1CCc1ccccc1	-1	-10	123
O=C(Nc1ccc2c(c1)OCCO2)c1ccccc1NCC(=O)N1CCc2ccccc21	20	2	99
O=C1[C@H]2CSC3(C(=O)c4ccccc4C3=O)N2C(=O)[C@H]2CSC3(C(=O)c4ccccc4C3=O)N12	100*	-5	99
SMILES	Mtb MbtI inh	Mtb MenB inh	PV pol inh
N#CC1=C(SCc2ccccc2)SC(CO)NC1=O (configuration not stated)	11	38*	100
CC(=S)Nc1ccc2c(c1)OCO2	73*	-15	72*
CCn1c(COc2cccc(C)c2)nnc1SCC(=O)N1C(C)CCCC1C (configuration not stated)	-5	39*	102
CN(Cc1ccccc1)C(=O)Cn1ncn2cccc2c1=O	-5	-4	102
CCN1CCN(CCC(=O)Nc2ccc(C)cc2)CC1	-1	37*	100
CCn1c(NCc2ccccc2)nc2ccccc21	2	38*	100
O=C(Oc1cccc(Cl)c1Cl)c1ccncc1	-2	1	4.0*
COC(=O)CSC1=C(C#N)C(c2ccco2)C(C(=O)Nc2ccccc2)=C(C)N1 (configuration not stated)	-20	-1	104
C=CCn1c(COc2ccccc2)n[nH]c1=S	.	-40	104
Cc1ccc(C(c2c(O)[nH]c(=S)[nH]c2=O)N2CC(C)CC(C)C2)cc1 (configuration not stated)	48	-24	97
COC(=O)c1c(NC(=O)/C(C#N)=C/c2ccc(OC)cc2)sc2c1C(C(=O)OC)CC2 (configuration not stated)	.	.	105
COc1cccc(OCCSc2nc(-c3ccccc3)cc(=O)[nH]2)c1	17	-24	103
S=c1[nH]nc(C2COc3ccccc3O2)o1 (configuration not stated)	73*!	-121	98
CCN(CC)CCNC(=O)c1cc2c(=O)[nH]c3ccc(C)cc3c2s1	.	.	99
N#CC(C(=O)COc1ccccc1)c1ccccc1 (configuration not stated)	54*	-10	102
CCN1C(=O)N(c2ccccc2)P(=S)(N2CCCC2)c2cc3c(cc21)OCCO3 (configuration not stated)	90*	-18	87*
COc1ccc(-c2n[nH]c(=S)n2C)cc1	12	6	110
CC(=O)Nc1ccc2c(c1)OCO2	-4	.	103
Cc1cc(C)cc(-n2ccn3c(CCC(=O)O)nnc3c2=O)c1	4	-2	98
CCOC(=O)CN1CCOc2ccccc21	-4	.	.
O=C1CCCN2N=C(SCC(=O)Nc3cccc4ccccc34)SC2=N1	2	-3	100
